These results are taken from PubChem BioAssay (NCATS).

Values joined by “and” are separate entries in the source; they are usually repeats but may differ in a detail not shown here. Equal entries are not always repeated. Results filed as inconclusive are left out. Active and inactive are the calls of the source. Unless noted, calls come from the whole dose curve; as a rule, active = well fitted curve in either direction with a large enough effect (not every such curve was filed as active); inconclusive = small, poorly fitted or top-dose-only effect, or another doubt; inactive = flat fitted curve, though single readings scatter.

Assay [1] in a line: AP1 Signaling Pathway (AID 357).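 Note: ME-180 reporter cells stimulated with EGF at its EC50 level; % is set by controls: 0 for no effect and ±100 for the full control effect.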 Particulars: ME-180 AP-1-bla reporter, EGF-induced, beta-lactamase ratio, 5 h. An outline of the steps: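 Modulation of EGF-driven AP-1 transcription was assessed with a beta-lactamase reporter in ME-180 cells. Compound and EC50 EGF were co-incubated 5 hours at 37 °C before 2.5-hour CCF4 loading at room temperature and dual-emission reading.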

The target in assay [2] is Cytochrome P450 1A2 (Homo sapiens) (UniProt P05177). The experiment in a line: p450-cyp1a2 (AID 410; calls by dose curve). Particulars: recombinant CYP1A2, luciferin-ME demethylation, luminescence; series mostly up to 57 µM. The procedure, abridged:
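Luminescent readout of luciferin formed from Luciferin-ME by human CYP1A2; data normalized against complete inhibition by 57 uM furafylline. Enzyme 20nM, substrate 100uM at Km, 100mM KPO4 buffer, 60 min reaction at room temperature.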

Assay [3] in a line: NFAT Signaling Pathway (AID 444).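 Note: carbachol stimulus at about its EC50 of 1 µM final; % is set by controls: 0 for no effect and ±100 for the full control effect.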 To be noted: Jurkat NFAT-bla M1, carbachol, beta-lactamase ratio, 5 h. An outline of the steps: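 Jurkat cells with NFAT-driven β-lactamase reporter and co-expressed M1 receptor, stimulated with carbachol (final 1 uM, ~EC50), compound titration, 5 h at 37 °C. CCF4 loaded 1 h at RT; 460/530 nm ratio gave %activity and AC50.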
Assay [4] in a line: Stat Signaling Pathway (AID 446).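 Note: ME-180 cervical cancer cells given 40 pM IL-6 alongside compound; SIE-controlled beta-lactamase reporter measured as 460/530 nm FRET emission ratio; % is set by controls: 0 for no effect and ±100 for the full control effect.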 To be noted: ME-180 SIE beta-lactamase reporter, IL-6 stimulated, 5 h. An outline of the steps:
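Reporter line: ME-180 cervical carcinoma, SIE-beta-lactamase. Treatment: compound with 40 pM IL-6, 5 hrs, 37 C, in low-serum OPTI-MEM with 10 mM HEPES pH 7.3. Detection: 460/530 nm fluorescence.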

Assay [5] addresses Mitogen-activated protein kinase 10 (Mus musculus) (UniProt Q61831). Description: JNK3 AlphaScreen Assay (AID 530).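 Note: kinase came from lysate of stimulated human HepG2 cells; signal reports phosphorylation of biotinylated GST-cJun 1-79 at Ser73 with 10 µM ATP; % is set by controls: 0 for no effect and ±100 for the full control effect.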 Particulars: JNK3 lysate, c-Jun phosphorylation; series mostly up to 57.1 µM. The procedure, abridged: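 Pre-activated (IL-1β/TNFα) JNK3 in HepG2 lysates phosphorylates biotin-GST-cJun(1-79), 10 uM ATP; anti-phospho-cJun(Ser73) AlphaScreen read at room temperature, pH 7.6 Tris buffer. Compounds pre-incubated 15 min as titrations.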
For orientation: In Alpha technology, singlet oxygen from a donor bead excites a nearby acceptor bead.

Assay [6] addresses 3',5'-cyclic-AMP phosphodiesterase 4B (Homo sapiens) (UniProt Q07343). Description: qHTS Assay for Inhibitors of PDE-IV (AID 607; active = well fitted activation curve with a large enough effect in the main read-out, with a control signal flat, not every such curve was filed as active; note: % of control where 0% means no effect). To be noted: HEK293 ACTOne CNG channel cells, membrane potential fluorescence; series mostly up to 22.9 µM. The procedure, abridged: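 Cell-based read-out of cAMP via a modified cyclic nucleotide-gated channel and membrane potential dye (535/590 nm) in HEK293 cells expressing PDE4 endogenously. Compounds tested up to 22.9 uM final; 100 uM RO 20-1724 reference.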
Background: Quantitative high-throughput screening tests each substance at several concentrations.

Assay [7] addresses Pyruvate kinase (Leishmania mexicana) (UniProt Q27686). The experiment in a line: qHTS Validation Assay for Inhibitors of Leishmania Mexicana Pyruvate Kinase (AID 945; active = well fitted curve in the direction sought with a large enough effect; an effect the other way counts as inactive or inconclusive;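 note: 0% = DMSO only neutral control wells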). To be noted: purified L. mexicana pyruvate kinase, enzyme activity, E451W mutant enzyme; series mostly up to 57.5 µM. An outline of the steps: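 qHTS eight-point titrations against 0.2 nM LmPYK (E451W) in imidazole buffer pH 7.2 with 0.5 mM PEP, 0.1 mM ADP; 1 h, room temperature. Readout: PKLight luminescence, normalized to neutral DMSO wells.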

For assay [8], the target named is Alpha-galactosidase A (Homo sapiens) (UniProt P06280). Description: Counterscreen for Glucocerebrosidase Inhibitors: qHTS Assay for Human alpha-Galactosidase at pH 4.5 (AID 992; active = well fitted curve in the direction sought with a large enough effect; an effect the other way counts as inactive or inconclusive; note: 0% is about no effect). Particulars: purified enzyme, fluorogenic substrate; series mostly up to 76.9 µM. An outline of the steps: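 Quantitative HTS: compounds tested from 0.7 nM up to 77 uM against 2 nM enzyme with 80 uM 4-MU alpha-D-galactopyranoside. The 20 min room-temperature reaction is stopped with 1M NaOH/1M glycine, pH 10.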
Alpha-galactosidase A (Homo sapiens), sequence (P06280 whole entry, looked up): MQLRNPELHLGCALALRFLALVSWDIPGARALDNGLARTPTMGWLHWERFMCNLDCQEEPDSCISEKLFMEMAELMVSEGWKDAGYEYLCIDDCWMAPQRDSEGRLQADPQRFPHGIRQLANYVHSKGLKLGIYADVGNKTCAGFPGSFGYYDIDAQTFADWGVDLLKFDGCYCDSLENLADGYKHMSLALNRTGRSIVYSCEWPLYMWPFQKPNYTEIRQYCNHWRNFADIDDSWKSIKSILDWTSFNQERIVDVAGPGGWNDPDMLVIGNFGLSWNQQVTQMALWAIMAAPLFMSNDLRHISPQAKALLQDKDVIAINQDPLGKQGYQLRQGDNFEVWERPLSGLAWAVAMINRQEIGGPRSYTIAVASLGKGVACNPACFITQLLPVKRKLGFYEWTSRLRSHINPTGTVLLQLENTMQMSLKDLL
For orientation: Counterscreens check selectivity or assay interference.

The target of assay [9] is alpha-glucosidase (Oryza sativa, rice) (UniProt Q653V4). Description: Counterscreen for Glucocerebrosidase Inhibitors: qHTS Assay for Rice alpha-Glucosidase at pH 5.0 (AID 997; active = well fitted curve in the direction sought with a large enough effect; an effect the other way counts as inactive or inconclusive;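 note: 0% = full activity with enzyme and -100% = basal without enzyme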). Particulars: rice alpha-glucosidase enzyme activity; series mostly up to 76.9 µM. The procedure, abridged:
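Rice alpha-glucosidase (4 nM final) with 400 uM 4-methylumbelliferyl-alpha-D-glucopyranoside in citrate buffer pH 5.0, 20 min at room temperature, stopped at pH 10; fluorescence 365/440 nm, compounds 0.7 nM–77 uM, AC50 from Hill fits.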

A short description of assay [10]: qHTS Assay for Lipid Storage Modulators (AID 1519; calls by dose curve). Particulars: Drosophila S3 cells, BODIPY lipid droplet/cell ratio, laser cytometry, cells loaded with oleic acid; for activity change, negative = inhibition: at 25.7 µM (top of the series). An outline of the steps: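 Cells seeded at 5,000 per well were treated with compounds over a concentration series and loaded with oleic acid (400 uM, as added). Lipid droplet fluorescence (488 nm excitation, 500-530 nm channel) was read by laser-scanning cytometry and normalized to 20 uM Triacsin C.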

In assay [11] the target is Ubiquitin carboxyl-terminal hydrolase 1 (Homo sapiens) (UniProt O94782). The experiment in a line: Inhibitors of USP1/UAF1: Pilot qHTS (AID 504865; active = well fitted curve in the direction sought with a large enough effect; an effect the other way counts as inactive or inconclusive;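 note: rhodamine fluorescence freed from ubiquitin-rhodamine substrate followed over time; top concentration of the series differs between compounds; % is set by controls: 0 for no effect and ±100 for the full control effect; nearly all actives have a fitted effect of over 35% in size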). Particulars: purified USP1/UAF1, Ub-rhodamine cleavage fluorescence; series mostly up to 54.9 µM. An outline of the steps: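 USP1/UAF1 complex (1nM) preincubated with compound 15 min at room temperature, then Ub-Rho substrate (150nM final) added. Fluorescence read kinetically at 480/540 nm, 6 reads every 60 seconds. Buffer: 50mM HEPES pH 7.8, 0.5mM EDTA, 0.1 mg/ml BSA, 1mM TCEP, 0.01% Tween-20.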
Ubiquitin carboxyl-terminal hydrolase 1 (Homo sapiens), sequence (O94782 whole entry, looked up): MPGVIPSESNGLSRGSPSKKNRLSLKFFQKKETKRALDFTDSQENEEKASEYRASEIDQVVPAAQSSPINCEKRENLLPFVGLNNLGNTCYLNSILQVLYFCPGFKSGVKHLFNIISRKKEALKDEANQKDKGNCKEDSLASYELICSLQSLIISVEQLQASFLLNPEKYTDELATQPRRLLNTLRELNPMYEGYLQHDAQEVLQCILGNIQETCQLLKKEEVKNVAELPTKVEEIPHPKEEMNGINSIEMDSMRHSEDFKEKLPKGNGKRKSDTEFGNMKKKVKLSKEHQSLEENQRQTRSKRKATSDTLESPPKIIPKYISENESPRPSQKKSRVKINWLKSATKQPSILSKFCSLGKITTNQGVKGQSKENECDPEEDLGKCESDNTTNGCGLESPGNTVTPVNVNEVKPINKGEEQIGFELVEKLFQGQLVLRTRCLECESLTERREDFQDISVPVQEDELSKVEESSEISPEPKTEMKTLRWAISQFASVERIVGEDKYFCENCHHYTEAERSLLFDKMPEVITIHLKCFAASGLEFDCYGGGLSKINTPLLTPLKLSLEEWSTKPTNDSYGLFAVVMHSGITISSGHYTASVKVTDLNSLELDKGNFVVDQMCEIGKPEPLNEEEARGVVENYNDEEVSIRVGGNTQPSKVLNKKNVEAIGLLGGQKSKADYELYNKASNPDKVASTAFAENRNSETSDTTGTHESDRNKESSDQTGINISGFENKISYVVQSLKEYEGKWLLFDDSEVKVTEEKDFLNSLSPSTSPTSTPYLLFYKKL

Assay [12] has as its target Glucocorticoid receptor (Homo sapiens) (UniProt P04150). Description: GR-GFP Redistribution (AID 450;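 active = compounds whose dose series gives a full or clear partial fitted curve of increased nuclear translocation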; note: potency is the fitted concentration of half-maximal effect). To be noted: U2OS GR-GFP nuclear translocation, laser cytometry, 2 h.
Assay [13] has the same target. Description: GR-EFC Redistribution (AID 451; calls by dose curve; note: potency is the fitted concentration of half-maximal effect). To be noted: CHO-K1 GR-EFC translocation, beta-gal luminescence, 2 h. An outline of the steps: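 CHO-K1 cells expressing nuclear EA and GR-ED fragments of b-gal; compounds titrated up to 46 uM final, 2 h at 37 C. GR nuclear translocation read as complemented b-gal luminescence after 1 h RT detection.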
Where [14] appears, read: at 7.69 µM (top of the series) unless noted.
The mark [15] stands for this setting: measured here: cell count channel max response.
Where [16] appears, read: measured here: lipid channel max response.

3',5'-cyclic-AMP phosphodiesterase 4B (Homo sapiens), sequence (Q07343 whole entry, looked up): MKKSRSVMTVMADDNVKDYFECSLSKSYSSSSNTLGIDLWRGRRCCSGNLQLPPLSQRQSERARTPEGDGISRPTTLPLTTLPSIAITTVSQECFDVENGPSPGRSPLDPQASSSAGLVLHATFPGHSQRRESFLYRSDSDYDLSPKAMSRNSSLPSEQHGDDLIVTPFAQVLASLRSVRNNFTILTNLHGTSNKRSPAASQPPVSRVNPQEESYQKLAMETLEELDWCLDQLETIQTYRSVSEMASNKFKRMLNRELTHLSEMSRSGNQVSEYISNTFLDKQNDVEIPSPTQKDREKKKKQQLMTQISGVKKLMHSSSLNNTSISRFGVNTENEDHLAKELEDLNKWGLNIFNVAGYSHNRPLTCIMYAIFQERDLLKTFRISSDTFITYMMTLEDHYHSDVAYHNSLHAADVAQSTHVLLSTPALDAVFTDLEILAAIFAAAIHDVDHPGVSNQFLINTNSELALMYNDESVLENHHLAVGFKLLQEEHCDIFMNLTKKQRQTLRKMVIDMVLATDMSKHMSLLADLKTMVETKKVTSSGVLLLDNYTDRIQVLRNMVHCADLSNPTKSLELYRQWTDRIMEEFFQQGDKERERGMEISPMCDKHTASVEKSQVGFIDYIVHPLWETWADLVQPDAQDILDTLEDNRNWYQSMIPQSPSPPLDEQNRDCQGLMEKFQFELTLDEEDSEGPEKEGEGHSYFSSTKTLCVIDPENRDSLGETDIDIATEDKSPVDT
Pyruvate kinase (Leishmania mexicana), sequence (Q27686 2-499 E452W): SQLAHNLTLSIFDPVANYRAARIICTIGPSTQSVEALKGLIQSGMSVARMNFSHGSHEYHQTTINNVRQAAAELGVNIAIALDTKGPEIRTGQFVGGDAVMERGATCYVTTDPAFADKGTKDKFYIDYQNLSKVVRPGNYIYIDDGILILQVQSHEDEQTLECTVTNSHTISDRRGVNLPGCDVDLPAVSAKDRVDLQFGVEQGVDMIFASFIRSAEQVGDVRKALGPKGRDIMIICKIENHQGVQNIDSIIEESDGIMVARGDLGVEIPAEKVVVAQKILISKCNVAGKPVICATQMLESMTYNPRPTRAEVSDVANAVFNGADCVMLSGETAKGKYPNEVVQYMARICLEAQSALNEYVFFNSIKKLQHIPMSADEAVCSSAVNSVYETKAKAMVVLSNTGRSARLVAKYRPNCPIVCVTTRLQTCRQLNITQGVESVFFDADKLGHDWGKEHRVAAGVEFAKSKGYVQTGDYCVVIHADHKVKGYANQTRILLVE
Glucocorticoid receptor (Homo sapiens), sequence (P04150 whole entry, looked up, the tested form may be a part): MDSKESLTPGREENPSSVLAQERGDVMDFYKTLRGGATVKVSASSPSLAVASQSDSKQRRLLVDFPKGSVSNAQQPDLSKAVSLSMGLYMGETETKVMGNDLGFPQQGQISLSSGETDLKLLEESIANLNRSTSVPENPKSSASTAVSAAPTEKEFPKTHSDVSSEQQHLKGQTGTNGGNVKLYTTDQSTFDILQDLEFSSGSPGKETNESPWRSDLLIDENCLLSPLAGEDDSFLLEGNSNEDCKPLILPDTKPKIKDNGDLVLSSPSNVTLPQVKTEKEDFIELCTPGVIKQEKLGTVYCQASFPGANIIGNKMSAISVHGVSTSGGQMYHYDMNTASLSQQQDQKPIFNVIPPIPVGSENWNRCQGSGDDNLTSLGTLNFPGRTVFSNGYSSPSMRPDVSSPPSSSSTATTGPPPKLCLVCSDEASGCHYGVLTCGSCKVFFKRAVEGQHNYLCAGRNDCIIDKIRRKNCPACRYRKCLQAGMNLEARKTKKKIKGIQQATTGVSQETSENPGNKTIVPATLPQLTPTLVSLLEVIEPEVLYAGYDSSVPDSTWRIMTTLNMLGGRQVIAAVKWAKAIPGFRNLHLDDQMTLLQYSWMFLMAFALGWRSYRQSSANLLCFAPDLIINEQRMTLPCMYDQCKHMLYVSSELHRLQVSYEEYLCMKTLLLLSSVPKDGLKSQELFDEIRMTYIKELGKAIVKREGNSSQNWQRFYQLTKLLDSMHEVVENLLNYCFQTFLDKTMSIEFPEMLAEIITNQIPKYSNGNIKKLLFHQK
Cytochrome P450 1A2 (Homo sapiens), sequence (P05177 whole entry, looked up): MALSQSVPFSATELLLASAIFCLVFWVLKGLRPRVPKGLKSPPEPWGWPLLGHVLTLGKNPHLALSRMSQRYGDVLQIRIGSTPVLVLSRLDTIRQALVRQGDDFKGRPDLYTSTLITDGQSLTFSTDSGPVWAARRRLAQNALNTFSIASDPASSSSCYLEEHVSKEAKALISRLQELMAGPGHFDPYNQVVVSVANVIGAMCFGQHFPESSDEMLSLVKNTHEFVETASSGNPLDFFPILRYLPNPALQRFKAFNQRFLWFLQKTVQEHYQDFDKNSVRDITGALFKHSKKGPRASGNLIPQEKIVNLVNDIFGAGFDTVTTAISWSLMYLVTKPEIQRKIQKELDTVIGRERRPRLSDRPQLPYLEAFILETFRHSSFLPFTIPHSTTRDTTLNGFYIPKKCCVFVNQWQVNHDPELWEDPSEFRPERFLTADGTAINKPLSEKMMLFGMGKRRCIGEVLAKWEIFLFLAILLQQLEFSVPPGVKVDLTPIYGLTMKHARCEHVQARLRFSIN

Turning to `CC(=O)O[C@]1(C(C)=O)CC[C@@H]2[C@@H]3C=C(Cl)C4=CC(=O)[C@H]5C[C@@H]5[C@]4(C)[C@H]3CC[C@]21C`, the activity change, negative = inhibition was 5.64% (inactive) in assay [1] (at 17.2 µM (top of the series)); 3.07% (inactive) in assay [1] (at 38 µM (top of the series)); -18.6% (inactive) in assay [3] (at 17.2 µM (top of the series)); -9.31% (inactive) in assay [3] (at 38 µM (top of the series)); -2.31% (inactive) in [10]. Further, the Potency entry in assay [2], in assay [5], in assay [6] and in assay [11] was “inactive” in each case. The activity, negative = inhibition in assay [4] (setting [14]) is -5.59% [at 17.2 µM] (inactive). Also, the outcome in assay [7], in assay [8] and in assay [9] was inactive. Also, the figures for the max response in assay [10] (setting [15]) and in assay [10] (setting [16]) were -4.56% and -7.45%, respectively.

As to `CC(C)(Oc1ccc([C@@H]2CC2(Cl)Cl)cc1)C(=O)O`, the activity change, negative = inhibition is -1.19% (inactive) in assay [1] (at 17.2 µM (top of the series)); -10.2% (inactive) in assay [1] (at 38 µM (top of the series)); -16.8% (inactive) in [3] (at 17.2 µM (top of the series)); -7.66% (inactive) in [3] (at 38 µM (top of the series)); -0.371% (inactive) in assay [10]. The Potency result in [2], in [5], in assay [6] and in [11] was “inactive” each time. Moreover, the activity, negative = inhibition in assay [4] (setting [14]) is -2.06% [at 17.2 µM] (inactive). For the same compound, the Potency in [12] is > 46 µM (inactive) and > 20.6 µM (inactive); in assay [13], > 46 µM (inactive) and > 20.6 µM (inactive). Also, the compound was called inactive in [7], in [8] and in assay [9]. For the same compound, the max response in [10] (setting [15]) is -16.1%; in assay [10] (setting [16]), -15.2%.

Consider `CCCCCN(CCCCC)C(=O)[C@H](CCC(=O)O)NC(=O)c1ccc(Cl)c(Cl)c1`, for which the activity change, negative = inhibition was -2.01% (inactive) in assay [1] (at 17.2 µM (top of the series)); 3.64% (inactive) in [1] (at 38 µM (top of the series)); -6.01% (inactive) in assay [3] (at 17.2 µM (top of the series)); -3.5% (inactive) in [3] (at 38 µM (top of the series)); -1.39% (inactive) in assay [10]. Further, the Potency entry in [2], in [5] and in assay [11] was “inactive” each time. For the same compound, the activity, negative = inhibition was -27.7% (inactive) in assay [4] (at 17.2 µM (top of the series)) and -25.5% (inactive) in [4] (at 38 µM (top of the series)). Besides, the Potency is > 46 µM (inactive) and > 20.6 µM (inactive) in assay [12]; > 46 µM (inactive) and > 20.6 µM (inactive) in assay [13]. Further, the outcome in assay [7], in assay [8] and in [9] was inactive. Also, the max response in [10] (setting [15]) was -23.7%; in assay [10] (setting [16]), -25%.
